# TrxR1 inh: qHTS Assay for Inhibitors of Mammalian Selenoprotein Thioredoxin Reductase 1 (TrxR1): qHTS; Thioredoxin reductase 1, cytoplasmic (Rattus norvegicus), O89049; recombinant rTrxR1, NADPH fluorescence consumption, selenite substrate; Potency, µM (top dose mostly 114 µM), for inactives: at the highest dose activity change, negative = inhibition, hits mostly inhibitors; 390,000 tested, 1% active; AID 588453, 2011; further: nearly all actives have a fitted effect of over 65% in size
#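 Rat TrxR1 (90 nM in the dispensed reagent) was pre-reduced with 400 uM NADPH for 5 min at room temperature, then incubated with compound for 15 min. After 400 uM selenite was added, NADPH fluorescence (Ex 340/Em 450 nm) was followed for 8 min.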
# PKM2 act: qHTS Assay for Activators of Human Muscle isoform 2 Pyruvate Kinase; purified PKM2, Kinase-Glo ATP luminescence, activation; response scale: 0% is enzyme alone, no compound; AID 1631, 2009; 260,000 tested, 0.34% active; Potency, µM (series often up to 57.5 µM), without a hit: at the highest dose activation, actives largely listed as activators; Pyruvate kinase PKM (Homo sapiens), P14618; further: nearly all actives have a fitted effect of over 55% in size
#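 Kinase-Glo luminescence reports ATP generated from ADP (0.1 mM) and PEP (0.5 mM) by purified hPK-M2 after 1 h at room temperature, pH 7.2 imidazole buffer; intermediate enzyme activity allows detecting inhibitors and activators.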
# GALK inh: qHTS Assay for Inhibitors of Human Galactokinase (GALK) | Purified GALK, Kinase-Glo residual ATP luminescence | Potency, µM (doses to about 57.5 µM), for inactives: at the top dose activity change, negative = inhibition, usual class: inhibitors | 270,000 tested, 0.007% active
#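 5 nM enzyme, 35 uM ATP, 100 uM galactose, 20 mM HEPES pH8.0, 5 mM MgCl2; 1 h RT; residual ATP by Kinase-Glo Plus luminescence, qHTS format.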
# mIDH1 inhibitor: qHTS for Inhibitors of mutant isocitrate dehydrogenase 1 (IDH1): qHTS | IDH1-R132H enzyme, NADPH consumption, diaphorase/resazurin fluorescence | 390,000 tested, 0.093% active | Potency, µM (doses to about 76.6 µM), inactives show at the highest dose activity change, negative = inhibition, hits mostly inhibitors; further: nearly all actives have a fitted effect of over 65% in size
# Target sequence (O75874 whole entry R132H, stated change not applied): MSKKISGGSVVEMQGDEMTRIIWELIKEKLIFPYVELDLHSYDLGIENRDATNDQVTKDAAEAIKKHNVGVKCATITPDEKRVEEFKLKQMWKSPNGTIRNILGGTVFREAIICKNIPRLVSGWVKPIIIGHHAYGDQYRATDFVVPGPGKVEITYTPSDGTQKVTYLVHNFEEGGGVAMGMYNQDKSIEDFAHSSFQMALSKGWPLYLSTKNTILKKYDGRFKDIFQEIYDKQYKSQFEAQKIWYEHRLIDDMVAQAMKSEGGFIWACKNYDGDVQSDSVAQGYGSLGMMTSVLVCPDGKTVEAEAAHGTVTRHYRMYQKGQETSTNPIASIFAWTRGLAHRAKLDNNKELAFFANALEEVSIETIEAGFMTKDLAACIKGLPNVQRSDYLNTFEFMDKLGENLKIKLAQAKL
#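 IDH1-R132H (0.5 ug/mL) preincubated 30 min with compound, then NADPH (0.016 mM) and alpha-KG (2 mM) added; 80 min at RT, pH 7.5. Remaining NADPH coupled via diaphorase/resazurin to fluorescence (540/590 nm); concentration-response curves normalized to no-enzyme control.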
# TrxR1 substrate: qHTS Assay for Substrates of Mammalian Selenoprotein Thioredoxin Reductase 1 (TrxR1): qHTS. Thioredoxin reductase 1, cytoplasmic (Rattus norvegicus), O89049. purified TrxR1 substrate turnover, NADPH consumption readout. Potency, µM (doses to about 114 µM), for the others: at the top dose activity change, negative = substrate turnover. 390,000 tested, 0.01% active; further: nearly all actives have a fitted effect of over 50% in size
#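 Rat TrxR1, dispensed at 90 nM, was prereduced with 400 uM NADPH (final) for 5 min at ~22 deg C, then incubated with compound 15 min before 400 uM selenite. A first-read NADPH fluorescence drop versus no-compound background flagged substrates.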
# Apoferritin bind: qHTS Assay for Identification of Novel General Anesthetics. apoferritin/1-aminoanthracene competitive binding, fluorescence. Ferritin light chain (Equus caballus), P02791. Potency, µM (series often up to 77.5 µM), inactives show at the top dose activity change, negative = displacement, actives largely listed as inhibitors. 350,000 tested, 0.074% active. AID 485281, 2010; further: nearly all actives have a fitted effect of over 20% in size
# Target sequence (P02791 2-175 limits assumed): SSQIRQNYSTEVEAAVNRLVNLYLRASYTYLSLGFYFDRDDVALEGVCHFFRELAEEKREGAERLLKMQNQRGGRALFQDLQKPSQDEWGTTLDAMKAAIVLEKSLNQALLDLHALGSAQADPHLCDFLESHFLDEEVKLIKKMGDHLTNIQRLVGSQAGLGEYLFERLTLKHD
#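 10 uM apoferritin + 50% sat. 1-AMA, PBS; cpd 10 min RT; Ex380/Em535 endpoint; normalized to free probe vs complex; 4-param Hill fit; propofol titration as pos. ctrl.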
# * = called active by the depositor; i = inactive; u = inconclusive; x = no result given; [ ] = another dose, or the depositor's remark. Shown are actives, neighbours in structure and some others; about 1.3% of the full set was active somewhere. The call rests on the fitted dose curve; in most records, active means well fitted curve in the direction sought with a large enough effect; inconclusive means small, poorly fitted or top-dose-only effect, or another doubt; inactive means no such curve, though single readings can be large; an effect the other way counts as inactive or inconclusive. On the % scale 0 is the no-effect control and ±100 the full control effect; potency means the concentration at half of the fitted maximal effect.
SMILES,TrxR1 inh,PKM2 act,GALK inh,mIDH1 inhibitor,TrxR1 substrate,Apoferritin bind
O=C1C=CC(=O)C(C2=C3C(=O)N(CCc4ccccc4)CC(=O)N3CCC2)=C1,3.16µM*,-35.7%,2.1%,1.3%,-0.5%,-0.3%
COc1cc(C(=O)NNC(=O)/C=C/c2ccco2)cc(OC)c1OC,56.2µM*,x,x,2.2%,-5.4%,x
Cc1nn(CCC(=O)N2CCN(S(=O)(=O)c3ccccc3)CC2)c(C)c1C,12.8%[57.1 µM],11.2µM*,4.2%,0.9%,-5.8%,5.6%
CCCOc1ccccc1N1C(=O)CC(N(O)c2ccccc2)C1=O (configuration not stated),-11.9%,-13.8%,3.1%,5.5%,4.1%[57.1 µM],-7.4%
CC(=O)Oc1ccc2c(c1OC(C)=O)OCC1(O)Cc3c(cc(OC(C)=O)c(OC(C)=O)c3OC(C)=O)C21 (configuration not stated),x,x,x,x,x,-6.3%
CCOc1ccc(CCNC(=O)CS(=O)Cc2nc(-c3ccc(OC)c(OC)c3)oc2C)cc1OCC (configuration not stated),0.3%,x,-6.7%,-4.2%,-1.8%,-4.7%
COc1ccc(OC)c2c1C(=O)C(Cl)=C(Cl)C2=O,0.159µM*,-3.9%,0.2%,-4.7%,-4.9%,-3.1%
CCOC(=O)c1[nH]c(C)c(C(=O)NC(CC)Cc2ccccc2)c1C (configuration not stated),5.5%,x,x,0.3%,0.9%,-22.1%
O=C(/C=C/c1ccco1)NC(=S)Nc1cc(-c2nc3ccccc3s2)ccc1Cl,50.1µM*,-6.9%,0.6%,4.3%,-9.4%,40.2%
COC(=O)C(CC(=O)c1ccc(Br)cc1)n1nc(C)cc1C (configuration not stated),8.91µM*,-2.9%[11.5 µM],6.5%,-2.2%,8.8%,-0.9%
Cc1nn(C(C)C(=O)NCCCN2CCCCCC2)c(=O)c2c1sc1ccccc12 (configuration not stated),50.1µM*,x,-13.1%,0.7%,1.5%,-20.4%
CCc1ccc2[nH]c(=O)c(CN(Cc3ccccc3)Cc3nnnn3Cc3ccco3)cc2c1,-23.6%,6.5%,2.1%,-2.9%,-1.0%,-11.0%
Nc1ccc(/C=C/c2cc(Cl)nc3ccccc23)cc1,6.4%,x,x,x,-5.0%,x
N#C/C(=C\c1cc(Cl)cc(Cl)c1O)C(=O)NC1CCCCC1,79.4µM*,-0.4%,2.3%,11.4%,-15.1%,-7.0%
CN1CCN(S(=O)(=O)c2ccc(Sc3nnnn3-c3ccccc3)c([N+](=O)[O-])c2)CC1,u,0.3%,x,1.0%,2.6%,-13.7%
CS(=O)(=O)c1ccc(C(=O)OCc2nnc(-c3ccc(Cl)cc3)o2)cc1[N+](=O)[O-],1.78µM*,6.9%,2.8%,-15.5%,8.3%[57.1 µM],-17.5%
COC(C(=O)C(O)C(C)O)C1Cc2cc3cc(OC4CC(OC5CC(O)C(O)C(C)O5)C(O)C(C)O4)c(C)c(O)c3c(O)c2C(=O)C1OC1CC(OC2CC(OC3CC(C)(O)C(O)C(C)O3)C(O)C(C)O2)C(O)C(C)O1 (configuration not stated),-23.0%,x,x,x,-11.4%,x
CCOc1cc(CN2CCCCC2)ccc1OC,-3.5%,-6.2%,0.3%,0.5%,-7.3%,7.9%
CC(=O)c1ccc(Sc2nnnn2-c2ccccc2)c([N+](=O)[O-])c1,7.94µM*,22.2%,-0.6%,-6.1%,3.8%,4.0%
CCc1c(C(C)S(=O)(=O)c2ccc(C)cc2)[nH]c(=O)n1-c1ccc(C)cc1 (configuration not stated),u,5.4%,-0.2%,-0.9%,1.5%[57.1 µM],u
CCOc1ccc(CCNC(=O)c2cc(Nc3ccc(C)cc3C)nc3ccccc23)cc1OCC,29.2%,x,x,0.3%,6.2%,5.3%
CCc1ccc(S(=O)(=O)c2nnn3c2nc(NCCNC(C)=O)c2ccccc23)cc1,3.6%[57.1 µM],11.2µM*,4.8%,11.7%,13.9%[57.1 µM],-3.6%
O=C(OCc1nnc(-c2ccc(Cl)cc2)o1)c1ccc(O)cc1,31.2%,-0.3%,4.9%,11.3%,10.3%,-13.4%
CC(/C=C/c1ccco1)=N\NC(=O)c1cc(C)[nH]n1,15.8µM*,12.6%,2.5%,-4.0%,-4.1%,-8.7%
CCc1ccc(CNC(=O)Cn2nc(-c3ccccc3)ccc2=O)cc1,5.3%[57.1 µM],3.5%,-0.1%,2.2%,7.0%,11.2µM*
SMILES,TrxR1 inh,PKM2 act,GALK inh,mIDH1 inhibitor,TrxR1 substrate,Apoferritin bind
Cc1ccc2cc(C=C(C#N)C#N)c(N3CCCCC3)nc2c1,1µM*,1.0%,-7.9%,0.9%,-5.1%,u
CCC1=[N+](C)CCn2c(C)ccc21,0.0%[57.1 µM],-4.5%,-1.4%,-0.6%,6.4%[57.1 µM],-4.0%
Cc1ccc(NC(=O)C2Cc3ccccc3CN2C(=O)c2ccco2)cc1S(=O)(=O)N(C)C (configuration not stated),u,1.5%,4.6%,3.5%,1.0%,4.7%
C/C=C\C=C/C(=O)Nc1cccc(C2=NOC3(C2)C[C@@H](C(N)=O)N(C(=O)C2(C)CC2)C3)c1 (some centres not stated),28.2µM*,u,-0.8%,-8.5%,3.2%,-2.8%
Cc1c(CC(=O)NCC(=O)N[C@H](Cc2ccccc2)C(=O)O)c(=O)oc2cc(O)ccc12,79.4µM*,1.5%,x,4.6%,i,817.2%
CCN(CC)S(=O)(=O)c1nnc(NC(=O)c2ccc(Br)cc2)s1,20.6%,x,x,45.3%,-0.3%,-6.4%
NC(=O)/C=C\C(=O)Nc1cccc(C(F)(F)F)c1,25.1µM*,u,-4.3%,14.2%,10.5%,-14.4%

# Screening data deposited in PubChem BioAssay by National Center for Advancing Translational Sciences (NCATS).
